Data reported in PubChem BioAssay (Tox21).
Inconclusive results are not listed. The source made the active and inactive calls. The call rests on the fitted dose curve; in most records, active means well fitted inhibition curve with a large enough effect in the repeat runs; inconclusive means weak or mixed curves; inactive means no such curve, though single readings can be large or run the other way.
On the % scale 0 is the no-effect control and ±100 the full control effect; potency means the concentration at half of the fitted maximal effect.

The compounds below were run against Cytochrome P450 2C9 (Homo sapiens) (UniProt P11712) (assay: Cytochrome P450 Family 2 Subfamily C Member 9 (CYP2C9) small molecule antagonists: luciferase reporter qHTS assay (AID 1671198; further: nearly all actives have a fitted effect of over 50% in size)). Conditions: P450-Glo CYP2C9 enzyme assay, luciferin luminescence; series mostly up to 115 µM; activity change, negative = inhibition: at the top concentration.
Cytochrome P450 2C9 (Homo sapiens), sequence (P11712 whole entry, looked up): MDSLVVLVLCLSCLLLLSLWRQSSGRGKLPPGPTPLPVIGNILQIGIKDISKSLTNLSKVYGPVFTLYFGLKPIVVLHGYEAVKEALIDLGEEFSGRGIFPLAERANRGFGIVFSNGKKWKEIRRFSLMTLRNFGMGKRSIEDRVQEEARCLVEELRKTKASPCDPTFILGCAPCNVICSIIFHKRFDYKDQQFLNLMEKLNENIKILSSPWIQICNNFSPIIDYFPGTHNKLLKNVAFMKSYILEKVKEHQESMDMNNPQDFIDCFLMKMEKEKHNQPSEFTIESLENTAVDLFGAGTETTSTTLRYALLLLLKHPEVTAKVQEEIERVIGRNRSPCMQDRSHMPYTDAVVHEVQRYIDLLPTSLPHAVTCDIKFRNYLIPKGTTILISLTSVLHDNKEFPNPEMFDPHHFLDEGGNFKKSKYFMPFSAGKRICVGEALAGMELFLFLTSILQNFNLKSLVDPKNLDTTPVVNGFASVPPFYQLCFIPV
How it was run: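 Enzyme-substrate mix preincubated with compound 10 min at room temperature; reaction started with NADPH regeneration solution, 1 h 37C. Luminescent luciferin product read after 20 min detection reagent.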
In the case of COc1cc2nc(Cl)nc(N)c2cc1OC, the “activity change, negative = inhibition” value is reported as -8% [at 53 µM] (inactive).
With CCCCC1=NC2(CCCC2)C(=O)N1Cc1ccc(-c2ccccc2-c2nn[nH]n2)cc1 the Potency was 17.4 µM (active).
For CNCCCN1c2ccccc2CCc2ccccc21, the “activity change, negative = inhibition” value was 7.04% [at 53 µM] (inactive).
In the case of Cc1nn(C)c(Oc2ccccc2)c1/C=N/OCc1ccc(C(=O)OC(C)(C)C)cc1, the Potency is reported as 2.83 µM (active).
For CC[N+](C)(CC)CCOC(=O)C(O)(c1ccccc1)C1CCCCC1 (centres undefined), the “activity change, negative = inhibition” value was 20.2% [at 53 µM] (inactive).
With O=C1[C@H]2CCCC[C@H]2C(=O)N1CCCCN1CCN(c2nsc3ccccc23)CC1 the “activity change, negative = inhibition” value was 24.7% [at 53 µM] (inactive).
OC(C#CCN1CCCC1)(c1ccccc1)c1ccccc1 was tested, and the Potency was 15.5 µM (active).
With CCOC(=O)Cc1cccc2ccccc12 the “activity change, negative = inhibition” value was 23.3% (inactive).
In the case of OCCN1CCN(CCCN2c3ccccc3C=Cc3ccccc32)CC1, the “activity change, negative = inhibition” value is reported as -2.54% [at 53 µM] (inactive).
For Nc1ccc(S(=O)(=O)Nc2ccccc2)cc1, the “activity change, negative = inhibition” value was -6.4% [at 53 µM] (inactive).
With O=C(NCCO[N+](=O)[O-])c1cccnc1 the “activity change, negative = inhibition” value was 8.03% [at 53 µM] (inactive).
CCCCC was tested, and the “activity change, negative = inhibition” value was -0.902% (inactive).
With CCO[Si](CCCCl)(OCC)OCC the Potency was 35.3 µM (active).
With CCCCc1nc2cccnc2n1Cc1ccc(-c2ccccc2-c2nnn[nH]2)cc1 the Potency was 0.356 µM (active).
For CCCCC/C=C\C/C=C\CCCCCCCC(=O)NC(C)c1ccccc1 (centres undefined), the Potency was 2.45 µM (active).
CCOc1ccc(N)c([N+](=O)[O-])c1 was tested, and the Potency was 63.3 µM (active).
In the case of COc1ccc2cccc(CCNC(C)=O)c2c1, the Potency is reported as 15.5 µM (active).
For c1ccc(C(O[C@H]2CCCN(CCc3ccc4c(c3)OCO4)C2)c2ccccc2)cc1, the Potency was 15.5 µM (active).
CN1CCC(=C2c3ccccc3Sc3ccccc32)CC1 was tested, and the “activity change, negative = inhibition” value was -10.1% [at 53 µM] (inactive).
For Clc1ccc(Cn2c(CN3CCCC3)nc3ccccc32)cc1, the Potency was 15.5 µM (active).
With CCCOC(C(=O)OC1CCN(C)CC1)(c1ccccc1)c1ccccc1 the “activity change, negative = inhibition” value was -10.3% [at 53 µM] (inactive).
In the case of O=C(Nc1ccc(S(=O)(=O)N2CCOCC2)cc1)c1cc(Cl)ccc1NS(=O)(=O)c1ccc(Cl)s1, the Potency is reported as 0.0436 µM (active).
For CCCCNc1ccc(C(=O)OCCOCCOCCOCCOCCOCCOCCOCCOCCOC)cc1, the Potency was 12.3 µM (active).
With COc1cc2c(cc1OC)C(C(C(=O)N(CCc1ccc(OC)c(OC)c1OC)CCc1ccc(OC)c(OC)c1OC)c1ccccc1)=NCC2 (centres undefined) the Potency was 11 µM (active).
In the case of CCN(CC)CCOC(=O)C(c1ccccc1)C1CCCCC1 (centres undefined), the “activity change, negative = inhibition” value is reported as -16.6% [at 53 µM] (inactive).
With CCCCCCCCCCO[C@@H]1O[C@H](CO)[C@@H](O)[C@H](O)[C@H]1O the “activity change, negative = inhibition” value was -20% (inactive).
For CCCCCCOC(=O)NC(=N)c1ccc(NCc2nc3cc(C(=O)N(CCC(=O)OCC)c4ccccn4)ccc3n2C)cc1, the Potency was 3.09 µM (active).
For CCC(=O)O[C@]1(C(=O)CCl)[C@@H](C)C[C@H]2[C@@H]3CCC4=CC(=O)C=C[C@]4(C)[C@@]3(F)[C@@H](O)C[C@@]21C, the Potency was 30.9 µM (active).
S=C([S-])NCCNC(=S)[S-].[Mn+2] was tested, and the Potency was 11.2 µM (active).
In the case of CC(=O)c1cccc([N+](=O)[O-])c1, the “activity change, negative = inhibition” value is reported as -0.664% (inactive).
With Cc1c(N)cccc1[N+](=O)[O-] the “activity change, negative = inhibition” value was -8.71% (inactive).
For CC(C)Cc1ccc(C(C)C(=O)OCc2ccccn2)cc1 (centres undefined), the Potency was 7.76 µM (active).
CC(=O)OC[C@H]1O[C@@H](n2ncc(=O)[nH]c2=O)[C@H](OC(C)=O)[C@@H]1OC(C)=O was tested, and the “activity change, negative = inhibition” value was -1.19% [at 53 µM] (inactive).
For CCCCC(CC)COC(=O)CCCCCCCCC(=O)OCC(CC)CCCC (centres undefined), the “activity change, negative = inhibition” value was -14.7% (inactive).
COc1ccnc(CS(=O)c2nc3ccc(OC(F)F)cc3[nH]2)c1OC (centres undefined) was tested, and the Potency was 34.7 µM (active).
With O[C@@H](COc1cccc2ncccc12)CN1CCN(C2c3ccccc3[C@@H]3[C@H](c4ccccc42)C3(F)F)CC1 (some centres undefined) the Potency was 11 µM (active).
CC1OC(=O)C(C)OC1=O (centres undefined) was tested, and the “activity change, negative = inhibition” value was -0.892% (inactive).
With Cc1cccc(C)c1OCC(=O)N[C@@H](Cc1ccccc1)[C@@H](O)C[C@H](Cc1ccccc1)NC(=O)[C@H](C(C)C)N1CCCNC1=O the Potency was 13.8 µM (active).
In the case of O=C(Cl)c1cc(C(=O)Cl)cc(C(=O)Cl)c1, the Potency is reported as 28.3 µM (active).
